Publication PMC9911399, “Two distinct binding modes provide the RNA-binding protein RbFox with extraordinary sequence specificity”
Where a chain is given by its changes, count along the chain named. Whole data set: some 16,000 sequences, median “ka relative to ugcaugu” near 0.096, cut for the highest 2% near 0.35. Only a selection was taken, and the highest values are over-represented in it overall.

T1: RBFOX1 RRM RbFoxmut (Fox-RRM*) (Homo sapiens, UniProt Q9NWB1 109-208, R118D;E147R;N151S;E152T)
T1 sequence: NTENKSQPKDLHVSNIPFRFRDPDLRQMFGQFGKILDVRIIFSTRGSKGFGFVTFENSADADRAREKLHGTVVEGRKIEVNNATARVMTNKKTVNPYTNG

B1: GCGCGAC (DNA:RNA)
RNA: GGGAGACCGGAAUUCAGAUUGUCCGCGCGACUUAAAUCCCGUCGUAGCCACCA
DNA 1: CAATCTGAATTCCGGTCTCCC
DNA 2: TGGTGGCTACGACGGGATT
B2: UUAAGCC (DNA:RNA)
RNA: B1 RNA with G25U, C26U, G27A, C28A, A30C
DNA 1: CAATCTGAATTCCGGTCTCCC
DNA 2: TGGTGGCTACGACGGGATT
B3: CCCGAUC (DNA:RNA)
RNA: B1 RNA with G25C, G27C, C28G, G29A, A30U
DNA 1: CAATCTGAATTCCGGTCTCCC
DNA 2: TGGTGGCTACGACGGGATT
B4: CUUCGGU (DNA:RNA)
RNA: B1 RNA with G25C, C26U, G27U, A30G, C31U
DNA 1: CAATCTGAATTCCGGTCTCCC
DNA 2: TGGTGGCTACGACGGGATT
B5: AAGGCAA (DNA:RNA)
RNA: B1 RNA with G25A, C26A, C28G, G29C, C31A
DNA 1: CAATCTGAATTCCGGTCTCCC
DNA 2: TGGTGGCTACGACGGGATT
B6: UGAUUGA (DNA:RNA)
RNA: GGGAGACCGGAAUUCAGAUUGUCCUGAUUGAUUAAAUCCCGUCGUAGCCACCA
DNA 1: CAATCTGAATTCCGGTCTCCC
DNA 2: TGGTGGCTACGACGGGATT
B7: UGAUGAA (DNA:RNA)
RNA: B6 RNA with U29G, G30A
DNA 1: CAATCTGAATTCCGGTCTCCC
DNA 2: TGGTGGCTACGACGGGATT
B8: UGAAUGA (DNA:RNA)
RNA: B6 RNA with U28A
DNA 1: CAATCTGAATTCCGGTCTCCC
DNA 2: TGGTGGCTACGACGGGATT
B9: AAAAUGC (DNA:RNA)
RNA: B6 RNA with U25A, G26A, U28A, A31C
DNA 1: CAATCTGAATTCCGGTCTCCC
DNA 2: TGGTGGCTACGACGGGATT
B10: AGAUUGC (DNA:RNA)
RNA: B6 RNA with U25A, A31C
DNA 1: CAATCTGAATTCCGGTCTCCC
DNA 2: TGGTGGCTACGACGGGATT
B11: AGAAUGC (DNA:RNA)
RNA: B6 RNA with U25A, U28A, A31C
DNA 1: CAATCTGAATTCCGGTCTCCC
DNA 2: TGGTGGCTACGACGGGATT
B12: UCGUUCG (DNA:RNA)
RNA: B6 RNA with G26C, A27G, G30C, A31G
DNA 1: CAATCTGAATTCCGGTCTCCC
DNA 2: TGGTGGCTACGACGGGATT
B13: AGCCUAC (DNA:RNA)
RNA: B1 RNA with G25A, C26G, G27C, G29U
DNA 1: CAATCTGAATTCCGGTCTCCC
DNA 2: TGGTGGCTACGACGGGATT
B14: CCUGUCC (DNA:RNA)
RNA: B1 RNA with G25C, G27U, C28G, G29U, A30C
DNA 1: CAATCTGAATTCCGGTCTCCC
DNA 2: TGGTGGCTACGACGGGATT
B15: GAUUAGG (DNA:RNA)
RNA: B6 RNA with U25G, G26A, A27U, U29A, A31G
DNA 1: CAATCTGAATTCCGGTCTCCC
DNA 2: TGGTGGCTACGACGGGATT
B16: CGCAGCG (DNA:RNA)
RNA: B1 RNA with G25C, C26G, G27C, C28A, A30C, C31G
DNA 1: CAATCTGAATTCCGGTCTCCC
DNA 2: TGGTGGCTACGACGGGATT
B17: UGCCUCC (DNA:RNA)
RNA: B6 RNA with A27C, U28C, G30C, A31C
DNA 1: CAATCTGAATTCCGGTCTCCC
DNA 2: TGGTGGCTACGACGGGATT
B18: UGUAGCC (DNA:RNA)
RNA: B1 RNA with G25U, C26G, G27U, C28A, A30C
DNA 1: CAATCTGAATTCCGGTCTCCC
DNA 2: TGGTGGCTACGACGGGATT
B19: UGGCCUG (DNA:RNA)
RNA: B1 RNA with G25U, C26G, G29C, A30U, C31G
DNA 1: CAATCTGAATTCCGGTCTCCC
DNA 2: TGGTGGCTACGACGGGATT
B20: UGUGGCC (DNA:RNA)
RNA: B1 RNA with G25U, C26G, G27U, C28G, A30C
DNA 1: CAATCTGAATTCCGGTCTCCC
DNA 2: TGGTGGCTACGACGGGATT
B21: UGCCUUG (DNA:RNA)
RNA: B6 RNA with A27C, U28C, G30U, A31G
DNA 1: CAATCTGAATTCCGGTCTCCC
DNA 2: TGGTGGCTACGACGGGATT
B22: AUUUGCC (DNA:RNA)
RNA: B1 RNA with G25A, C26U, G27U, C28U, A30C
DNA 1: CAATCTGAATTCCGGTCTCCC
DNA 2: TGGTGGCTACGACGGGATT
B23: AUUGCCU (DNA:RNA)
RNA: GGGAGACCGGAAUUCAGAUUGUCCAUUGCCUUUAAAUCCCGUCGUAGCCACCA
DNA 1: CAATCTGAATTCCGGTCTCCC
DNA 2: TGGTGGCTACGACGGGATT
B24: UGCUGCC (DNA:RNA)
RNA: B6 RNA with A27C, U29G, G30C, A31C
DNA 1: CAATCTGAATTCCGGTCTCCC
DNA 2: TGGTGGCTACGACGGGATT
B25: UGUUGCC (DNA:RNA)
RNA: B6 RNA with A27U, U29G, G30C, A31C
DNA 1: CAATCTGAATTCCGGTCTCCC
DNA 2: TGGTGGCTACGACGGGATT
B26: UUGCCUG (DNA:RNA)
RNA: B23 RNA with A25U, U27G, G28C, C30U, U31G
DNA 1: CAATCTGAATTCCGGTCTCCC
DNA 2: TGGTGGCTACGACGGGATT
B27: CAUUGCC (DNA:RNA)
RNA: B23 RNA with A25C, U26A, G28U, C29G, U31C
DNA 1: CAATCTGAATTCCGGTCTCCC
DNA 2: TGGTGGCTACGACGGGATT
B28: UGGCCUC (DNA:RNA)
RNA: B1 RNA with G25U, C26G, G29C, A30U
DNA 1: CAATCTGAATTCCGGTCTCCC
DNA 2: TGGTGGCTACGACGGGATT
B29: AGACGGA (DNA:RNA)
RNA: B6 RNA with U25A, U28C, U29G
DNA 1: CAATCTGAATTCCGGTCTCCC
DNA 2: TGGTGGCTACGACGGGATT
B30: CACCGUU (DNA:RNA)
RNA: B1 RNA with G25C, C26A, G27C, A30U, C31U
DNA 1: CAATCTGAATTCCGGTCTCCC
DNA 2: TGGTGGCTACGACGGGATT
B31: GUGUCCA (DNA:RNA)
RNA: B23 RNA with A25G, U27G, G28U, U31A
DNA 1: CAATCTGAATTCCGGTCTCCC
DNA 2: TGGTGGCTACGACGGGATT

What follows are binders tested against T1, RBFOX1 RRM RbFoxmut (Fox-RRM*) (assay: EMSA; HiTS-Eq, 1 nM pool, 10 min; buffer printed only for the single-RNA assays: 10 mM Tris pH 7.5, 150 mM NaCl, 3.4 mM EDTA, 0.001% NP-40, 30 C). Details: tags: His6 N-terminal (pET28a); label: 5' 32P.
Procedure, shortened: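 These values rest on relative association constants, computed from read-count changes of each RNA species versus the control reaction and normalised to the cognate motif. Reads came from free RNA recovered by 8% native PAGE after purified RbFox RRM (wild type or mutant) at increasing concentrations was equilibrated for 10 min in 50 µL with 1 nM of a 5′-radiolabelled pool with 7 randomized nucleotides and DNA-annealed flanks.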
In the case of B1, the binding signal is reported as 0.0897 KA relative to UGCAUGU. B2 was tested, and the binding signal was 0.106 KA relative to UGCAUGU. With B3 the binding signal was 0.0576 KA relative to UGCAUGU. B4 was tested, and the binding signal was 0.095 KA relative to UGCAUGU. For B5, the binding signal was 0.061 KA relative to UGCAUGU. In the case of B6, the binding signal is reported as 0.209 KA relative to UGCAUGU. With B7 the binding signal was 0.122 KA relative to UGCAUGU. B8 was tested, and the binding signal was 0.46 KA relative to UGCAUGU. B9 was tested, and the binding signal was 0.0633 KA relative to UGCAUGU. With B10 the binding signal was 0.14 KA relative to UGCAUGU. B11 was tested, and the binding signal was 0.408 KA relative to UGCAUGU. With B12 the binding signal was 0.218 KA relative to UGCAUGU. With B13 the binding signal was 0.0767 KA relative to UGCAUGU. With B14 the binding signal was 0.074 KA relative to UGCAUGU. In the case of B15, the binding signal is reported as 0.0809 KA relative to UGCAUGU. In the case of B16, the binding signal is reported as 0.135 KA relative to UGCAUGU. In the case of B17, the binding signal is reported as 0.155 KA relative to UGCAUGU. With B18 the binding signal was 0.141 KA relative to UGCAUGU. For B19, the binding signal was 0.359 KA relative to UGCAUGU. For B20, the binding signal was 0.263 KA relative to UGCAUGU. In the case of B21, the binding signal is reported as 1.27 KA relative to UGCAUGU. With B22 the binding signal was 0.257 KA relative to UGCAUGU. B23 was tested, and the binding signal was 0.108 KA relative to UGCAUGU. In the case of B24, the binding signal is reported as 0.298 KA relative to UGCAUGU. With B25 the binding signal was 0.296 KA relative to UGCAUGU. B26 was tested, and the binding signal was 0.377 KA relative to UGCAUGU. With B27 the binding signal was 0.374 KA relative to UGCAUGU. For B28, the binding signal was 0.106 KA relative to UGCAUGU. With B29 the binding signal was 0.0873 KA relative to UGCAUGU. With B30 the binding signal was 0.0894 KA relative to UGCAUGU. In the case of B31, the binding signal is reported as 0.121 KA relative to UGCAUGU.
